Source: ChEMBL document CHEMBL3988442, “University of Dundee, Small-Polar-MMV Screening Library” (2021)
The whole screen tested about 66,000 compounds, of which about 960 (1.5%) showed an effect of 50% or more. Many of the other results were omitted from the sample, so strong results are more common in it than they were.

Tested on: Trypanosoma brucei
Test: Trypanosoma brucei 72 hour study
Type: functional, organism-based
Set-up: scale not given: in the data most compounds retested in dose-response had high values

| Compound | Percent Effect (30 µM, 30.03 µM) [%] | Percent Effect (30.3 µM, […]) [%] |
| --- | --- | --- |
| CCCNC(=O)c1cc2c(c3ccccc3n2C)n1C(=O)N(C)C |  | 27.2 |
| Cc1ccccc1-n1ncc(C(C)N)c1C (configuration not stated) |  | -16.93 |
| O=C(c1ccc[nH]1)N1CCCC(c2cc(C(F)(F)F)[nH]n2)C1 (configuration not stated) | 38.21 |  |
| CCC(O)CN1CCN(C(=O)c2cnn(-c3ccccc3F)c2)CC1 (configuration not stated) | 22.96 |  |
| COc1cc(NC(=O)c2ccc(CN3CC[C@H](O)C3)cc2)cc(OC)c1 |  | 58.59 |
| CN(C)CCO[C@H]1CN(CC2CC2)[C@@H]2CCCO[C@H]12.O=C(O)C(F)(F)F.O=C(O)C(F)(F)F |  | 15.45 |
| CCC(CC)C(CNC(=O)Nc1cnn(CCOC)c1)N(C)C (configuration not stated) |  | 100.4 |
| Br.Cc1c(NC(=O)CN2CCN(C3CCCC3)C(=O)C2)cnn1C |  | -20.91 |
| Cc1csc2c(N3CCNC(C(=O)N4CCCC4)C3)ncnc12 (configuration not stated) | 24.45 |  |
| Cn1ccnc1C(=O)NCc1cnc2n1CCN(CC1CC1)CC2.O=C(O)C(F)(F)F.O=C(O)C(F)(F)F |  | -46.77 |
| CC(=O)N1CCCC2(C1)CN(c1nncs1)CCO2.O=C(O)C(F)(F)F (configuration not stated) |  | -90.31 |
| Cc1cc(N2C[C@H](C3CC3)[C@@H](N)C2)nc(N2CCCCC2)n1 | -8.75 |  |
| Cc1ccsc1CN(Cc1cccnc1)C1CC(C)(C)NC(C)(C)C1.O=C(O)CC(O)(CC(=O)O)C(=O)O |  | 61.32 |
| CC(C)CNC(=O)[C@H]1CCS(=O)(=O)[C@@H]2CN(Cc3ccc(Cl)cc3)C[C@H]12.O=C(O)C(F)(F)F | 63.22 |  |
| CCOc1ccc(N2CCCN=C2NC(=O)c2cccc(OC)c2)cc1 |  | -26.63 |
| Cn1cc(CN2CCCC(CCc3ccccc3C(F)(F)F)C2)cn1 (configuration not stated) | -18.52 |  |
| O=C(O)C(F)(F)F.O=C(O)C(F)(F)F.c1cc(CN2CC[C@@H]3[C@@H](CO[C@H]3CN3CCOCC3)C2)cs1 |  | -46.86 |
| CC(C)(C)Nc1nc(-c2cccnc2)c(-c2ccnc(NCCO)n2)s1 |  | 94.16 |
| CCOC(=O)C1CCCCN1Cc1c[nH]nc1-c1ccc(F)cc1F (configuration not stated) |  | -2.201 |
| c1ccc(-c2n[nH]c(CCNc3nnc(C4CCC4)o3)n2)cc1 |  | 99.86 |
| CN(c1ccc(C(=O)NCCCN2CCCCC2)c(Cl)c1)S(C)(=O)=O | -14.39 |  |
| Cc1nc[nH]c1CN1CCC2(CC1)CC(Nc1ncccn1)CO2.O=C(O)C(F)(F)F (configuration not stated) | -22.29 |  |
| COCCN1C(=O)C[C@H]2[C@H]1CCN2Cc1cccc(C#N)c1.O=C(O)C(F)(F)F | 17.08 |  |
| CC(NC(=O)c1ccc(=O)n(C)c1)c1ccccc1-n1cccn1 (configuration not stated) | -14.43 |  |

| Compound | Percent Effect (30 µM, 30.03 µM) [%] | Percent Effect (30.3 µM, […]) [%] |
| --- | --- | --- |
| CCCC(=O)N(C)Cc1nc(N2CCCC2)ncc1-c1ccncc1.Cl |  | 24.09 |
| Cc1cccc(CN2CCO[C@@H]3CC(COc4ccccn4)C[C@H]32)n1.O=C(O)C(F)(F)F.O=C(O)C(F)(F)F (some centres not stated) |  | -29.04 |
| CC(=O)NC1CCN(c2cc(C3CCNCC3)ccn2)CC1.Cl.Cl |  | -5.403 |
| CC(C)c1ncc(CN2CCC(CO)C2)cn1.O=C(O)CC(O)(CC(=O)O)C(=O)O (configuration not stated) |  | -24.24 |
| CN(C)C(=O)COC[C@]12COC[C@H]1CN(Cc1ccccc1)C2.O=C(O)C(F)(F)F |  | -79.79 |
| O=C(c1cc(Cl)c[nH]1)N1CCCC(c2cc(C(F)(F)F)[nH]n2)C1 (configuration not stated) |  | 80.28 |
| CN1CCc2c(C#N)c(NCc3cccnc3)n3cnnc3c2C1.Cl | -8.696 |  |
| Cc1ccc(C(=O)N2C[C@@H](OCc3cccnc3)[C@H]3OCCC[C@@H]32)o1.O=C(O)C(F)(F)F | 5.646 |  |
| CC(=O)Nc1nc(C(=O)NCCOc2ccccc2F)cs1 |  | -41.52 |
| COc1cc(C2Nc3cc(Cl)ccc3C3=NCCN32)ccc1O (configuration not stated) |  | 69.32 |
| Cc1cc(C)c(-c2nc(-c3c(C)ncc4c3CCNC4)no2)o1 | -0.4206 |  |
| CO[C@@H]1CCN(C(=O)c2ccccn2)[C@H]1Cc1ccccc1.O=C(O)C(F)(F)F |  | 3.29 |
| CN(C)C(=O)c1cc2c(nc1NCC1CC1)CCNCC2 |  | -109.7 |
| Cn1ccnc1C(=O)N1CCC2(CCN2c2ncccn2)C1.O=C(O)C(F)(F)F (configuration not stated) |  | -37.97 |
| Cc1cc(-n2cccn2)ccc1CN1CCOCC(CN(C)C)C1 (configuration not stated) |  | -10.31 |
| O=C(Nc1cc(CCC2CCN(CCO)CC2)ccn1)c1ccccn1 |  | 100.1 |
| CN(C)S(=O)(=O)N1CCC2(COCc3cnc(NCC4CC4)nc32)C1 (configuration not stated) | -49.38 |  |
| COC(=O)[C@H](CCSC)NC(=O)Cc1c(C)nn(-c2ccccc2)c1C | 101 |  |
| Cc1nn(C)c(C)c1CC(=O)N1CCCN(c2cccnn2)CC1 |  | -5.706 |
| CCNC(=O)[C@@H]1C[C@@H](N)CN1Cc1ccc(Sc2ccc(C)cc2)o1 |  | 100.1 |
| CSc1nccc(N2CCC3(CCCN(CCc4ccccc4)C3)C2)n1 (configuration not stated) |  | 100.6 |
| CCOCC1CN(C(=O)Cc2ccccn2)Cc2cnn(C)c21.O=C(O)C(F)(F)F.O=C(O)C(F)(F)F (configuration not stated) |  | -7.447 |
| CC(=O)N1CCC(c2n[nH]cc2-c2ccnc(N)c2)C1 (configuration not stated) |  | -2.575 |
